Assay outcomes deposited in PubChem by several laboratories.
MEKK2 mut-MEK5 = signal of MEK5 binding to mutant human MEKK2 PB1 domain; actives 0.35% (n = 290,000); bead flow cytometry, Alexa488-MEK5 binding to MEKK2 mutant; percent response, % at 10 µM; in the data active = percent response above about 24%, passing the limit was not always enough
NTR1 ag = NTR1 (human) agonism | P30989 | NTR1-U2OS beta-arrestin-GFP spot imaging, agonist mode | activation, % at 20 µM | actives 0.17% (n = 330,000) | AID 493036;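 active = activation at or above 40% of the spot to cytoplasm intensity ratio, with at least 20 cells analyzed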
Target sequence (P30989 whole entry, looked up): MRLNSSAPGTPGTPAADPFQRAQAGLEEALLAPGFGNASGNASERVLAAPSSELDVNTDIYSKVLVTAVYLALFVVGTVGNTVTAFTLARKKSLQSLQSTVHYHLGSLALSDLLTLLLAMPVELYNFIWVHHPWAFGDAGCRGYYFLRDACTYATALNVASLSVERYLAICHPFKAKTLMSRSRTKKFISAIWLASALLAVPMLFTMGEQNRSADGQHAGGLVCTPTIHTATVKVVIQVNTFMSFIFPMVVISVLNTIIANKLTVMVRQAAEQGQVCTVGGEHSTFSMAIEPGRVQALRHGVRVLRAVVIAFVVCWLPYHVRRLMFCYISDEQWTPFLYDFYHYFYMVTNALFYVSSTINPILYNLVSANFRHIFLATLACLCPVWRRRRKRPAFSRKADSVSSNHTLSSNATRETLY
TMEM16A act = mouse TMEM16A channel activation, primary screen; Q8BHY3; HEK293 TMEM16A/YFP-H148Q/I152L, iodide quench fluorescence; active compounds read low; B-score at 10 µM; actives 0.3% (n = 340,000);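 active = fluorescence-ratio B-score plate-corrected deviation score at least 3 library SD below zero, with starting fluorescence score within 5 deviations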;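 note: channel opened by trigger with iodide after compound preincubation; score built on the fluorescence ratio of max minus min over baseline; more negative score means more quench and so TMEM16A activation or potentiation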
MEKK2wt PB1 HTS = raises or lowers MEK5 binding to wildtype human MEKK2 PB1 domain; Q9Y2U5; bead flow cytometry, Alexa488-MEK5 binding to MEKK2 WT; actives lie on both sides; binding response (% of control), % at 10 µM; actives 1.1% (n = 290,000); AID 1531; in the data active = binding response below about 67% or above about 130%
TMEM16A inh = inhibitors of mouse TMEM16A calcium-activated chloride channel | Q8BHY3 | HEK293 TMEM16A/YFP iodide influx fluorescence, ionomycin | normalized B-score (activity score, 25-100; higher = stronger inhibition) at 10 µM | actives 1.2% (n = 310,000) | AID 588511;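 active = ratio plate-corrected score three or more library SD toward inhibition, starting fluorescence score within five deviations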;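 note: score derived from kinetic fluorescence span divided by baseline fluorescence per well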
MEKK3 PB1 HTS = modulators (inhibitors or enhancers) of MEK5 binding to human MEKK3 PB1 domain; binding response (% of control), % at 10 µM; bead-based flow cytometry, Alexa488-MEK5 binding to MEKK3; actives lie on both sides; 0 = blocked by unlabeled MEK5, 100 = vehicle; Q99759; actives 1.4% (n = 290,000);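 active = binding response more than 3 SD above or below the average of its plate-row segment, actives on both sides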;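 note: Alexa488 bead fluorescence after subtracting the streptavidin-only scavenger bead signal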
MEKK2wt confirm = raises or lowers MEK5 binding to wildtype human MEKK2, retest; actives 2.4% (n = 5,900); bead flow cytometry, Alexa488-MEK5 binding to MEKK2 WT; actives lie on both sides; shares compounds with MEKK3 PB1 HTS; AID 1892; binding response (% of control), % at 10 µM; in the data active = binding response below about 16% or above about 210%; inactive = in between
MEKK2mut-MEK5 = signal of MEK5 binding to mutant human MEKK2, retest; percent response, % at 10 µM; bead flow cytometry, Alexa488-MEK5 binding to MEKK2 mutant; actives 2% (n = 5,900); AID 1893; shares compounds with MEKK3 PB1 HTS; in the data active = percent response mostly above about 71%, no sharp cut-off; inactive = mostly below about 38%;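 note: higher means compound restores mutant binding toward wildtype level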
MEKK3-MEK5 inh = confirmation of inhibitors of MEK5 binding to human MEKK3 | shares compounds with MEKK3 PB1 HTS | bead flow cytometry, Alexa488-MEK5 binding to MEKK3; active compounds read low | binding response (% of control), % at 10 µM | actives 1.8% (n = 5,900);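 active = binding response below 72% of control, or above a set upper limit, though filed actives all read lower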;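 note: lower values mean stronger disruption of MEK5 binding to MEKK3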
Of the large screens only hits and unclear results are named; the others gave an inactive call (follow-up assays come after a bar, where shown); [ ] = another dose, or the depositor's remark. In the library only some 3.4% were active in any assay of this set; here they are far more common.

O=C(CS(=O)(=O)c1ccccc1)Nc1nc(-c2ccccc2)cs1	none
CC(C)(C)c1ccc(/C=C/C(=O)N2CCOCC2)cc1	MEKK3 PB1 HTS 134 | MEKK2wt confirm inactive | MEKK2mut-MEK5 inactive | MEKK3-MEK5 inh inactive
CC(C)(C)c1ccc(CNc2ccc([N+](=O)[O-])cn2)cc1	MEKK3 PB1 HTS 145.0 (no result: NTR1 ag) | MEKK2wt confirm inactive | MEKK2mut-MEK5 inactive | MEKK3-MEK5 inh inactive
CCC(=O)OCC(=O)Nc1ncc(C(F)(F)F)cc1Cl	none
Cc1cc(-c2nn(-c3ccccc3F)cc2CN2CCN(c3ccncc3)CC2)c(C)s1	MEKK2wt PB1 HTS 172.0 | MEKK2wt confirm inactive | MEKK2mut-MEK5 inactive | MEKK3-MEK5 inh inactive
Cc1ccc(C(=O)N/C(=C\c2ccc(-c3ccc(Cl)cc3)o2)C(=O)NCCCN(C)C)cc1	MEKK3 PB1 HTS 43.0[inhibitor] | MEKK2wt confirm inactive | MEKK2mut-MEK5 inactive | MEKK3-MEK5 inh inactive
COc1ccc(/C=N/NC(=O)c2ccc(O)cc2O)cc1CSc1ccccn1	MEKK3 PB1 HTS 136 | MEKK2wt confirm inactive | MEKK2mut-MEK5 inactive | MEKK3-MEK5 inh inactive
Clc1ccccc1OCCN1CCC(Cc2ccccc2)CC1	none
Cc1cccc(NC(=O)CCN2C(=O)C3C4C=CC(C4)C3C2=O)n1 (stereo unspecified)	none
O=C(C[n+]1cc(-c2ccc(Cl)cc2)n2c1CCC2)Nc1nc(-c2ccc(F)cc2)cs1	MEKK2wt PB1 HTS 177 | MEKK2wt confirm inactive | MEKK2mut-MEK5 inactive | MEKK3-MEK5 inh inactive
O=C(/C=C/c1ccc(S(=O)(=O)N2CCOCC2)cc1)NCCc1ccc(C(F)(F)F)cc1	none (no result: MEKK2 mut-MEK5, MEKK2wt PB1 HTS, TMEM16A inh, MEKK3 PB1 HTS)
COc1ccc(-c2c(-c3ccccc3)c(C(=O)C(=O)NCCCN(C)C)n3ccc4cc(OC)c(OC)cc4c23)cc1OC	MEKK2wt PB1 HTS 140 | MEKK2wt confirm inactive | MEKK2mut-MEK5 inactive | MEKK3-MEK5 inh inactive
Cc1nnc(SCC(=O)NNC(=O)C(C)C)[nH]c1=O	MEKK3 PB1 HTS 134.0 | MEKK2wt confirm inactive | MEKK2mut-MEK5 inactive | MEKK3-MEK5 inh inactive
COc1ccc(-c2nn(-c3ccccc3C)cc2CNCCc2cnc[nH]2)cc1F	MEKK2wt PB1 HTS 149 | MEKK2wt confirm inactive | MEKK2mut-MEK5 inactive | MEKK3-MEK5 inh inactive
O=S(=O)(c1cccc(F)c1)N1CCN(Cc2ccc3c(c2)OCO3)CC1	MEKK3 PB1 HTS 58[inhibitor] | MEKK2wt confirm inactive | MEKK2mut-MEK5 inactive | MEKK3-MEK5 inh inactive
COCCNC(=O)CN(C(=O)CCC(=O)Nc1ccccn1)c1ccccc1F	MEKK3 PB1 HTS 70.0[inhibitor] | MEKK2wt confirm inactive | MEKK2mut-MEK5 inactive | MEKK3-MEK5 inh inactive
COc1ccc(-c2sc(Nc3ccccc3)n[n+]2-c2ccc(F)cc2)c(C)c1C	MEKK2 mut-MEK5 37, TMEM16A act -5, MEKK2wt PB1 HTS 141 | MEKK2wt confirm inactive | MEKK2mut-MEK5 inactive | MEKK3-MEK5 inh inactive
CC(C)(C)NC(=O)c1oc2ccccc2c1COc1ccccc1	MEKK3 PB1 HTS 69[inhibitor] | MEKK2wt confirm inactive | MEKK2mut-MEK5 inactive | MEKK3-MEK5 inh inactive
COc1ccc(O[C@H]2C=C[C@@H](c3ccccc3)O[C@@H]2COC(=O)CC/C(C)=N/O[C@@H](C)c2cc(-c3c(C)cc(C)cc3C)no2)cc1	none (no result: TMEM16A act, TMEM16A inh)
CN(C)CCCN(C(=O)c1sc2ccccc2c1Cl)c1nc2c(F)cccc2s1	MEKK2 mut-MEK5 139, MEKK2wt PB1 HTS 325 | MEKK2wt confirm inactive | MEKK2mut-MEK5 inactive | MEKK3-MEK5 inh inactive
O=S1(=O)N(Cc2ccccc2F)CCCN1Cc1c(F)cccc1Cl	none
